This is a sample that favours compounds with a hit; in the whole collection about 6% have one here.
Tau fibril ThT = blocks human tau fibril formation measured by thioflavin T | P10636 | recombinant tau K18 P301L, heparin-induced fibrillization, ThT fluorescence | Potency, µM (doses to about 57.4 µM), for the others: at the top dose activity, negative = inhibition, usual class: inhibitors | 270,000 compounds, 2.1% hits | AID 1460; also: nearly all actives have a fitted effect of over 55% in size
Target sequence (P10636 561-689 P618L limits assumed): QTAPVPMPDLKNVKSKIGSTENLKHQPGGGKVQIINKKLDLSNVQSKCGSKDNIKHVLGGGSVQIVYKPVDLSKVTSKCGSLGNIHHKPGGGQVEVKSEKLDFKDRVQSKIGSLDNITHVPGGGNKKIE
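In this qHTS, human K18 P301L tau is incubated with compound and heparin for 6 hr at 37 C, and Thioflavin T fluorescence then reports fibril load.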
VDR inh = vitamin D3 receptor (human) inhibition | P11473 | VDR-SRC2-3 peptide fluorescence polarization, 2 h | Potency, µM, for inactives: max response, negative = inhibition, most hits filed as inhibitors | 400,000 compounds, 0.93% hits | AID 504847
Target sequence (P11473 whole entry, looked up): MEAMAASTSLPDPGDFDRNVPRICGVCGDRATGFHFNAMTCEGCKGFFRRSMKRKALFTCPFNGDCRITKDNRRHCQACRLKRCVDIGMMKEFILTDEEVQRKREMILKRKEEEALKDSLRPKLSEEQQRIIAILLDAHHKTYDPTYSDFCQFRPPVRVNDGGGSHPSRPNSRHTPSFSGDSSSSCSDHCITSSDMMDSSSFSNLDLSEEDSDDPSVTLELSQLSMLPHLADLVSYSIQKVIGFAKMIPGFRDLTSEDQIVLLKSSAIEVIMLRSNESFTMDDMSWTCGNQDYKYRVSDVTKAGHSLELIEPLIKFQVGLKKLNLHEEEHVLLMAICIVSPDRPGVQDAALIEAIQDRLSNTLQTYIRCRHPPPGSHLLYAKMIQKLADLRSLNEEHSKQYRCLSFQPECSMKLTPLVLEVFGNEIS
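FP read-out; VDR + SRC2-3 coactivator peptide; 23 nl compound by pintool; 2 h RT incubation; reagents held at 4 deg C, protected from light.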
Tau fluor cs = counter-screen for tau fibril formation inhibitors; 280,000 compounds, 0.93% hits; Potency, µM (series often up to 57.7 µM), for the others: top-dose activity change, negative = decrease; tau K18 P301L Alexa594 fluorescence, heparin fibrillization; also: nearly all actives have a fitted effect of over 55% in size
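Human tau K18 P301L (15 uM unlabeled, 0.24 uM Alexa 594-labeled) in 100 mM sodium acetate pH 7 with 20 uM heparin, 6 hr at 37 C. ThT 30 uM added, 1 hr ambient; Alexa 594 FP and total fluorescence read at 555/632 nm.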
PLK1 PBD block = PLK1 (human) polo-box domain binding inhibition. P53350. Plk1 PBD binding of FITC phosphopeptide, fluorescence polarization. Potency, µM, for the others: max response, negative = inhibition, usual class: inhibitors. 360,000 compounds, 2.8% hits. AID 720504; also: series mostly up to about 57 µM; nearly all actives have a fitted effect of over 65% in size
Tau fibril FP = inhibitors of human tau fibril formation. P10636. K18 P301L tau heparin fibrillization, Alexa594 FP, 6 h. Potency, µM (highest dose often 57.7 µM), inactives show at the top dose activity, negative = inhibition, usual class: inhibitors. 280,000 compounds, 0.39% hits; also: nearly all actives have a fitted effect of over 55% in size
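Heparin (20 uM) drove fibril formation of recombinant tau K18 P301L, 15 uM unlabeled with 0.24 uM Alexa 594 label, for 6 hr at 37 C in 100 mM sodium acetate pH 7. Fluorescence polarization (555/632 nm) read 1 hr after 30 uM ThT.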
Sfp inh = blocks B. subtilis Sfp PPTase activity; AID 1490; 310,000 compounds, 3.5% hits; Biochemical Sfp PPTase activity, qHTS; Potency, µM, for inactives: largest response in the series, negative = inhibition, usual class: inhibitors;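 also: the enzyme is Sfp with the accession as filed and its product quenches rhodamine fluorescence; 0% = enzyme reaction without inhibitor and -100% = no enzyme wells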
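Buffer: 50 mM Hepes-Na pH 7.6, 10 mM MgCl2, 0.01% Nonidet P-40, 0.01% BSA. Enzyme 15 nM, pre-exposed to compound 15 min; substrates then added and fluorescence change tracked over 30 min.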
Numbers without * were called inactive; ? = inconclusive; . = no result given; [ ] = remark or other dose. Calls follow the shape of the dose curve; as a rule, active = well fitted curve in the direction sought with a large enough effect; inconclusive = small, poorly fitted or top-dose-only effect, or another doubt; inactive = no such curve, though single readings can be large; an effect the other way counts as inactive or inconclusive. Unless noted, % is scaled to controls: 0 for no effect and ±100 for the full control effect; potency is read from the fitted curve at half-maximal effect.

SMILES	Tau fibril ThT	VDR inh	Tau fluor cs	PLK1 PBD block	Tau fibril FP	Sfp inh
Cc1ccc(C)c(N2CCN(S(=O)(=O)c3ccc(F)c(C(=O)Nc4ccc(Cl)cc4Cl)c3)CC2)c1	-3%	16%	-8%	.	?	.
CCOC(=O)c1c(-c2ccncc2)csc1N	-17%	-25%	-10%	?	-7%	-11%
COc1ccccc1NC(=O)CSc1oc(-c2cccs2)nc1S(=O)(=O)c1ccccc1	-5%	-4%	?	.	-26%	.
O=C(Nc1ccc(Oc2ccccc2)cc1)c1ccc2sc([C@H]3C[C@H](O)[C@@H](CO)O3)nc2c1	.	.	.	-15%	.	.
Cc1ccc(CC(=O)NCc2ccc(Cl)cc2)cc1	-10%	?	-8%	15µM*	-1%	11%
Nc1nc(NCc2c(F)cccc2Cl)nn1-c1ccccc1	-4%	-13%	-8%	27µM*	18%	1%
CC(C(=O)Nc1ccccc1C(=O)N1CCOCC1)N(c1ccccc1)S(C)(=O)=O (centres undefined)	3%	?	5%	27µM*	3%	21%
CC(C)(C)c1ccc(/C=C/C(=O)Nc2cccnc2)cc1	.	0%	.	3%	.	4%
COc1ccc(N2CCN(CC(=O)c3ccccc3)CC2)cc1	.	-1%	.	?	.	-16%
O=C(CCCN1C(=O)CCC1=O)Nc1ccc2c(c1)OCO2	-10%	-4%	3%	-13%	-1%	3%
Cc1ccc(C)c(C(C)NC(=O)CC#N)c1 (centres undefined)	-1%	-1%	4%	1%	0%	6%
OC1C2COC(O2)[C@H](O)C1O (some centres undefined)	4%	1%	0%	.	4%	13%
Cc1cccc(NC(=O)CNC(=O)COc2cc(F)ccc2[N+](=O)[O-])c1C	-2%	?	-8%	15µM*	-7%	24%
N#C/C(=C(/O)c1ccc([N+](=O)[O-])cc1)c1nc2ccccc2[nH]1	.	4%	-15%	-4%	0%	5%
N#CC1=C(N)Oc2c(oc(CO)cc2=O)C1c1cccs1 (centres undefined)	-12%	4%	-10%	-5%	0%	1%
COc1ccc(Nc2nc(C)cc(C)c2C(N)=O)c(OC)c1	?	-13%	-19%	-1%	?	40µM*
O=c1c(C(c2ccc(O)cc2)c2c(O)nc3n(c2=O)CCS3)c(O)nc2n1CCS2	?	?	-22%	6µM*	-6%	14µM*
COc1ccc(N=Cc2nc(-c3ccco3)oc2O)cc1	16µM*	0%	?	-7%	7%	10%
CCOC(=O)CSc1nc(C2CC2)nc2ccccc12	-3%	2%	-1%	-6%	-3%	89µM*
Cc1ccc(NC(=S)N(CCC(C)C)C(C)c2ccncc2)c(Cl)c1 (centres undefined)	-11%	-14%	11%	-8%	6%	56µM*
Cc1cccc2cc(C#N)c(NCc3ccccc3)nc12	1%	-6%	-9%	-4%	-8%	?
CCc1ccccc1NC(=O)c1nc2nc(C)cc(C(F)F)n2n1	-5%	-9%	1%	.	-3%	.
Cc1cccc(N2CCN(C(=O)c3ccc4c(c3)NC(=O)C(CSCc3cccc(F)c3)N4)CC2C)c1 (centres undefined)	.	?	.	?	.	56µM*
COc1ccccc1-c1ccc(/C=C2/C=C(CC(C)C)OC2=O)o1	8.9µM*	?	-27%	-18%	3%	50µM*
COc1ccccc1NC(=O)CSc1nnc(NC(=O)C2CC2)s1	.	12%	.	-4%	.	10%
SMILES	Tau fibril ThT	VDR inh	Tau fluor cs	PLK1 PBD block	Tau fibril FP	Sfp inh
Nc1nc(Nc2ccccc2)nc2c1ncn2[C@@H]1O[C@@H](CO)[C@H](O)[C@H]1O	-4%	1%	-9%	.	0%	6%
CCOc1ccc(C(=O)/C=C/c2ccc(OC)c(OC)c2)cc1	?	-25%	-16%	-1%	0%	-22%
CN(C)C(=O)CCN1CCOCC1	-3%	6%	-8%	24µM*	-9%	2%
CCOCCCNC(=O)c1c[nH]c2ccc(S(=O)(=O)Nc3cccc(OC)c3)cc2c1=O	0%	7%	3%	0%	1%	12%
CCc1ccc2nc(N(CCN(C)C)C(=O)c3ccc4ncsc4c3)sc2c1	.	71µM*	.	-30%	.	-25%
O=C(CSc1nccn(-c2ccc(F)c(F)c2)c1=O)NC1CCCC1	.	-15%	.	-27%	.	.
COc1ccc(N=C2NN=C(c3ccc4c(c3)OCCO4)CS2)cc1	7.1µM*	-10%	?	27µM*	?	?
COC(=O)c1c(NC(=O)Cn2nc(C(F)F)cc2C(F)F)sc(C)c1C	5%	-15%	-11%	15µM*	7%	56µM*
Cc1ccccc1NC(=O)C1CCN(S(=O)(=O)c2c(C)noc2/C=C/c2ccco2)CC1	1%	-24%	-8%	.	-14%	.
CCN1CCc2nc3sc(C(=O)Nc4cccc(Cl)c4C)c(N)c3cc2C1	10µM*	-5%	?	.	4%	.
O=C(CSc1ccccn1)N1CCN(c2cccc(Cl)c2)CC1	?	?	-16%	12µM*	0%	50µM*
O=C(NCCn1ccc2ccccc21)c1ccc(Cl)cc1	?	-22%	?	.	-15%	.
O=C1c2cc(S(=O)(=O)N3CCOCC3)ccc2-c2ccc(S(=O)(=O)N3CCOCC3)cc21	.	-1%	.	.	.	.
COc1cc(S(=O)(=O)NCc2ccccn2)c(OC)cc1Cl	2%	13%	6%	-1%	5%	0%
CSc1nc2sc3c(c2c(=O)n1-c1ccc(F)c(Cl)c1)CCN(C(C)=O)C3	-16%	2%	-12%	.	-4%	.
COc1ccc(NC(=S)Nc2ccc3nccnc3c2)cc1	?	-27%	-19%	-25%	5%	45µM*
CCNc1nc(SC(C)C(=O)Nc2ccccc2)nc(N2CCOCC2)n1 (centres undefined)	0%	-7%	-1%	4%	-8%	-6%
CN(C)S(=O)(=O)c1ccc(Cl)c(NC(=O)COC(=O)c2ccc3c(c2)NC(=O)CS3)c1	-20%	-22%	-30%	?	-15%	25µM*
Cc1ccc2c(c1)c1c(n2C)C(C(N)=O)CCC1 (centres undefined)	-13%	1%	-3%	-6%	-6%	-5%

Bioassay records: PubChem BioAssay, National Center for Advancing Translational Sciences (NCATS)
